Data from ChEMBL document CHEMBL3433997, “St. Jude Leishmania screening dataset” (2016).
Values joined by “and” are separate entries in the source; they are usually repeats but may differ in a detail not shown here. Equal values may be shown once.

target: Glucose transporter (Leishmania mexicana) (UniProt O61059); experiment: ST_JUDE_LEISH: Cytotoxicity at 2uM final concentration against transgenic Leishmania Mexicana promastigotes LmGT2 that are glucose transport deficient and complemented with the L. Mexicana glucose transporter 2. Activity is measured by DNA content using SYBR green in vitro; format: functional

Row | SMILES | inhibition
1 | O=C1Nc2cccc3c2C1(CCCCN1CCC(c2cc4ccncc4[nH]2)CC1)CCC3 (stereo not given) | -0.84% and 8.48%
2 | Cc1onc(-c2ccc(Cl)cc2)c1-c1ccnn1S(=O)(=O)c1ccc(Cl)cc1 | 1.91%
3 | O=C(Nc1ccc(F)cc1)NC1CCN(c2ccnc3cc(Cl)ccc23)CC1 | 1.68%
4 | CCCCc1ccccc1NS(=O)(=O)c1ccc(OC)c(N2CCNCC2)c1 | -2.27%
5 | Fc1ccc2[nH]c(-c3cccc(-c4ccc(CNCc5ccccc5)cc4)c3)nc2c1 | 4.2%
6 | O=C(Nc1cccc(C(F)(F)F)c1)c1cccc(S(=O)(=O)NC2CCN(CC3CCCCC3)C2)c1 (stereo not given) | 2.99%
7 | O=C1CC(C(=O)O)CC(=O)N1 | -0.61%
8 | CCNc1cc(C(=O)N[C@@H](Cc2ccc(F)c(F)c2)[C@H](O)CNCc2cccc(OC)c2)cc(N2CCCCS2(=O)=O)c1 | -0.12%
9 | CC(=O)Oc1c(C2C=CCCC2)c(OC(C)=O)c2ccccc2c1OC(C)=O (stereo not given) | 1.98%
10 | CN1CCCN(Cc2cccc(-c3cccc(NC(=O)c4ccc(C#N)cc4)c3)c2)CC1 | 6.98%
11 | Cc1ccc(NC(=O)c2ccc(NCCCN(C)Cc3ccccc3)c([N+](=O)[O-])c2)cc1F | 2.68%
12 | Nc1ncnc2occ(-c3ccc(NC(=O)Nc4cc(C(F)(F)F)ccc4F)cc3)c12 | -2.03%
13 | CC(C)C[C@@H](/C=N/N1CCNC1=O)NC(=O)[C@H](CC(C)C)NC(=O)c1ccc(OCCN2CCOCC2)cc1 | 0.69%
14 | Cc1cc(N2CCCC2)nc(Nc2ccc(NC(=O)COc3ccccc3)cc2)n1 | 2.07%
15 | CCCCN(CCCC)CC(O)c1cc(-c2ccc(Cl)cc2)nc2c(Cl)cc(Cl)cc12 (stereo not given) | 4.19%
16 | NC(=O)c1ccccc1OCC(=O)Nc1ccc(-c2cccc(-c3nc4cc(C(F)(F)F)ccc4[nH]3)c2)cc1 | 3.74%
17 | CN=C(S)NN=C(C)c1ccccn1 | -1.99%
18 | Cc1cc(-c2cccc(CNC3CCN(C)CC3)c2)ccc1S(=O)(=O)NCCN1CCCC1 | 0.59%
19 | CN1CCC(NCc2cccc(-c3nn(C)c4nc(NC5CCCC5)ncc34)c2)CC1 | 3.81%
20 | COc1ccccc1NC(=O)Nc1cccc(-c2ccc(-c3nc4cccc(C)c4[nH]3)s2)c1 | 3.94%

Row | SMILES | inhibition
21 | CCNc1cc(C(=O)N[C@@H](Cc2ccccc2)[C@H](O)CNC(C)(C)CCCC(C)C)cc(N2CCCC2=O)c1 | 3.47%
22 | O=C(NCCN1CCOCC1)c1csc(C2CCCN(C(=O)c3ccc(O)c(-c4cc(Cl)cc(Cl)c4)c3)C2)n1 (stereo not given) | 1.85%
23 | O=C1COC(c2ccccc2)(c2ccccc2)CN1CC1CCN(Cc2ccc(O)cc2Cl)C1 (stereo not given) | 2.56%
24 | CN1CCCN(c2ccnc3cc4c(cc23)N(C(=O)c2ccc(Cl)c(Cl)c2)CC4)CC1 | 1.54%
25 | COc1ccc(-c2cc(-c3nc4cc(CN)ccc4[nH]3)c(=O)n(C)c2)cc1OC | -0.74%
26 | COc1cccc(CNC(=O)c2cc(CNCc3ccccc3)ccc2-c2cccc(CNCc3ccc(-c4ccccc4)cc3)c2)c1 | 6.21%
27 | CN(Cc1ccc(-c2ccc(C(F)(F)F)cc2)cc1)C(=O)Cn1c(CCc2cccc(F)c2F)cc(=O)c2ccc(OCCCN3CCCCC3)cc21 | -0.5%
28 | O=C(O)c1cccnc1Sc1ccc(Cl)cc1 | -0.47%
29 | Cc1ccccc1C1CCN(C2CCC(NC(=O)c3ccc(-c4cccs4)s3)CC2)CC1 (stereo not given) | 1.93%
30 | CCCCCCCCNc1c2ccc(Cl)cc2nc2ccc(OC)cc12 | 5.8%
31 | Cc1cc(Cl)c(S(=O)(=O)NC2CCCC2)cc1OCC(=O)NC1CCCCC1 | 3.8%
32 | O=C(/C=C/c1cccc(C(F)(F)F)c1)NCCCCCN1CCC(c2c[nH]c3ccccc23)CC1 | 1.4%
33 | O=C(Nc1ccccc1N1CCOCC1)c1ncoc1-c1ccccc1C(F)(F)F | 2.48%
34 | FC(F)(F)c1cc(Nc2ncnc3ccc(Br)cc23)ccc1OCc1ccccc1 | 3.84%
35 | CC(NCCC1CCC(NC(=O)N[C@H](C)C(O)(c2ccccc2)c2ccccc2)CC1)c1cccc2ccccc12 (stereo not given in full) | 13.4%
36 | O=C(NCCN1CCCC1)c1cccc(-c2ccc(-c3nc4cc(F)ccc4[nH]3)s2)c1 | 3.1%
37 | Nc1cccc(CNCc2ccc(-c3ccc(-c4nc5cc(C(F)(F)F)ccc5[nH]4)s3)cc2)c1 | 0.65%
38 | O=C(O)C[C@H](NC(=O)[C@@H]1CCCN1C(=O)c1cccc(-c2ccc(Cl)c(Cl)c2)c1)C(=O)O | 1.61%
39 | CCc1ccc(NC(=O)c2cccc(CN3CCCN(Cc4cccc(O)c4)CC3)c2)cc1 | 2.2%
40 | Cc1n[nH]c(C)c1C1CCN(CC2CCC(NC(=O)/C=C/c3ccc(Cl)c(Cl)c3)CC2)CC1 (stereo not given) | 5.93%
